Screens deposited in PubChem by Broad Institute.
A selection follows.
aSyn UTR act: Activators via SNCA 5'UTR binding, MLPCN | alpha-synuclein 5'UTR reporter, activators screen | activity score, % (tested at 7.5 µM), hits read low | 7.1% of 300,000 active | AID 1814; in the data active means activity score below about -60%
An asterisk follows results filed as active.

SMILES | aSyn UTR act
Cc1cc(C)c2c3c(sc2n1)C1(CCSCC1)C(C#N)=C(N)O3 | -89.9*
COc1ccc2nc(NC(=O)CSC3=NCCS3)sc2c1 | -88.1*
Cc1ccc(CN=C(N)Nc2nc(C)cc(C)n2)cc1 | 117.0
O=C(COc1ccccc1)Nc1ccccc1F | -139.5*
COc1cccc(N/C=C/C(=O)c2ccc(OC)c(OC)c2)c1 | -97.3*
COc1ccccc1C(=O)CC(=O)c1ccccc1 | -113.8*
Cc1ccc(OCC(=O)Nc2ccccc2F)cc1 | -72.1*
Cc1oc2cc3oc(=O)cc(C)c3cc2c1C | -87.5*
C/C(=N\NC(=O)c1sccc1C)c1cccnc1 | -200.3*
O=C(NC(=S)Nc1ccccc1Cl)c1ccco1 | -112.2*
Cc1cc2nc3c(nc2cc1C)CCCC3 | -177.5*
Cc1ccc(NC(=O)c2snc3ccc(Cl)cc23)cc1C | -215.8*
Cc1cccc(NC(=O)Nc2ccccc2)n1 | -76.5*
CC(/C=N/NC(=O)c1ccc2nc(C)[nH]c2c1)=C\c1ccccc1 | -67.4*
CCn1c(-c2cc(-c3ccc(OC(C)C)cc3)nc3ccccc23)n[nH]c1=S | -104.0*
O=S(=O)(c1ccccc1F)N1CCN(c2nc3ccccc3s2)CC1 | -115.5*
N#C/C(=C\c1cn(Cc2ccccc2)c2ccccc12)C(=O)NCc1ccco1 | 67.8
N/C(=N\OC(=O)c1cccnc1)c1ccccc1Cl | -68.9*
COc1ccc(-c2nnc(SCc3ccccc3F)o2)cc1 | -162.6*
CC(=O)Nc1c(O)nc(SCC(=O)Nc2ccc(C(C)=O)cc2)[nH]c1=O | -156.6*
CSc1nc(-c2ccc(Cl)cc2)nn1S(=O)(=O)c1ccc(Cl)cc1 | -73.7*
COc1ccc(C2=C(C=O)Cc3ccccc3O2)cc1 | 98.0
CC(=O)c1ccc(NC(=O)c2ccc3nc(C)sc3c2)cc1 | -193.4*
O=C(Nc1ccc(N2CCOCC2)c(Cl)c1)c1ccco1 | -69.0*
O=C(/C=C/Nc1ccc(F)cc1Br)c1ccccc1 | 69.7
SMILES | aSyn UTR act
CN(C)S(=O)(=O)c1cccc(C(=O)Nc2ccc3c(c2)CCC3)c1 | -114.5*
COc1ccc(N2CCN(c3nc4ccccn4c(=O)c3C=O)CC2)cc1 | -67.7*
NNC(=O)c1ccc(OCC2CC(c3ccc(Cl)cc3)=NO2)cc1 (stereo unspecified) | -74.4*
CCOc1ccc(N=C/C=C/c2ccccc2)c(O)c1 | -67.4*
O=C(Nc1ccncc1)c1cc(-c2cccc(Br)c2)nc2ccccc12 | 56.9
COc1ccc(CNC(=O)NC2CCCCC2)cc1 | -79.6*
Cc1ccc(OC(=O)NC2CCS(=O)(=O)C2)cc1C (stereo unspecified) | -122.3*
CCOc1ccc(OCc2cccc(C(=O)O)c2)cc1 | 83.6
Cc1cccc2nc(COc3ccc(-c4ccccc4)cc3)cn12 | -121.1*
COc1ccc(CC(=O)c2ccc(O)cc2O)cc1 | -85.0*
c1ccc(-n2ncc3c(N4CCC5(CC4)OCCO5)ncnc32)cc1 | -223.3*
CSc1nc(-c2ccc(N(C)C)cc2)c(C#N)c(=O)n1C | -71.9*
CC(C)CSC1=NSC2=NC(=O)/C(=C\c3cccs3)C(=N)N12 | -68.9*
CCN(CC)Cc1ccc(NC(=O)c2sc3cc(Cl)ccc3c2Cl)cc1 | 104.4
O=C(N/N=C/c1ccc(OCc2ccccc2)cc1)c1ccco1 | -103.0*
COc1ccc(OCc2cc(C(=O)NCc3cccc(C)n3)no2)c(Cl)c1 | -64.9*
COc1cc(/C=C2\C(=O)N(CCC#N)N=C2C)ccc1OCC(=O)Nc1ccccc1 | -163.7*
Cn1c(SCc2ccc(Br)cc2)nnc1-c1ccccn1 | -92.9*
O=C(CCCCl)Oc1ccc2cc(-c3ccc4ccccc4n3)c(=O)oc2c1 | -124.5*
CC(Cc1cccs1)NC(=O)Nc1cccc(Cl)c1 (stereo unspecified) | -62.5*
COC(=O)c1ccccc1N/C=C/C(=O)c1ccc(Br)cc1 | -132.4*
O=S(=O)(c1ccc(Cl)cc1)N1CCC(c2nc3ccccc3[nH]2)CC1 | 75.9
O=C(C(Cl)c1ccccc1)N1CCCC1 (stereo unspecified) | -112.1*
COCc1cc(CN2CCCC2)c(O)c2ncccc12 | 59.1
O=C(O)CCc1ccc(S(=O)(=O)Nc2ccccc2C(=O)NCCc2ccccc2)cc1 | -117.8*
SMILES | aSyn UTR act
O=C(Nc1nc(-c2ccccn2)cs1)c1cccc(-n2cnnn2)c1 | 82.7
COC(=O)c1c(NC(=O)CCl)sc(C(=O)N2CCOCC2)c1C | -82.8*
NNC(=O)c1sc(-c2ccc(Cl)cc2)cc1N | -82.0*
O=C(c1cc2ccccc2o1)c1cccs1 | -134.4*
Cc1cc(NC(=O)COc2cccc(Oc3ccccc3)c2)no1 | -122.0*
COc1cc(OC)c(C(=O)O/N=C(\N)c2ccc(C)cc2)cc1OC | -65.9*
O=C(c1cc(-c2ccc(Cl)cc2)on1)N1CCCCCC1 | -147.7*
COc1ccc(C)c2sc(N(CCCN(C)C)C(=O)c3ccc4c(c3)OCCO4)nc12 | -97.0*
COc1ccc2[nH]c3c(=O)n4c(nc3c2c1)SCCC4 | -92.1*
O=C(NC1CCCC1)c1cc(-c2ccc(F)cc2)on1 | -322.3*
COc1ccc(NC2=C(Cl)C(=O)N(CCc3ccccc3)C2=O)cc1 | -68.0*
O=C(NC(=O)c1csnn1)Nc1ccccc1Cl | -102.8*
COc1ccc(OC)c(NC(=O)c2nc3ccccc3s2)c1 | -168.0*
O=C(COc1ccccc1-c1ccccc1)NNC(=O)NC1CCCCC1 | -83.1*
COc1ccc(-c2csc(NC(=O)c3ccc(S(C)(=O)=O)cc3)n2)cc1 | -68.0*
Cc1cc(C)n(-c2nc3ccccc3c(=O)n2OCC(N)=O)n1 | -63.2*
O=C(Nc1ccccc1Cl)c1cccc(COc2cc(Cl)ccc2Cl)c1 | -119.8*
Cc1ccc(C)c(OCc2cc(C(=O)N3CCN(C(=O)c4ccco4)CC3)no2)c1 | -113.1*
Cc1cc(C(=O)Nc2ccc3c(c2)OCCO3)co1 | -112.9*
CCOC(=O)c1c(C)[nH]c(C(=O)OCc2ccccc2F)c1C | -110.3*
CC(=O)c1cnc2nc(SCc3ccccc3C)nn2c1C | -75.1*
FC(F)(F)c1cc(Oc2ccccc2Cl)nc(-c2ccccn2)n1 | 64.2
COC(=O)c1ccc(-c2ccc(/C=N/NC(=O)Cc3nnc(N)s3)o2)cc1 | -66.5*
O=C(/C=C/c1ccc2c(c1)OCO2)Nc1ccc(Cl)cn1 | -109.6*
Cc1oc(-c2ccc(-c3ccccc3)cc2)nc1CN(CCO)C(C)C | -182.1*
SMILES | aSyn UTR act
Nc1nc(-c2cc3ccccc3o2)cs1 | -131.8*
CC(C)c1ccc(-c2nnc(N)s2)cc1 | -101.9*
O=C(Nc1cccc2ccccc12)c1ccc([N+](=O)[O-])o1 | -178.8*
O=C(CNC(=O)c1ccc(Cl)cc1)c1ccccc1 | -99.8*
c1ccc(-c2nnc(-c3ccccn3)nn2)nc1 | -121.8*
CC(=O)NC1=NN(C(C)=O)C(c2ccc(C(C)C)cc2)S1 (stereo unspecified) | -77.5*
CN1CCCN(C(=O)/C=C/c2ccc(Cl)cc2Cl)CC1 | -62.1*
NC(=O)c1ccccc1NC(=O)/C=C/c1cccc(Cl)c1 | -132.5*
CN(C)/C=C/C(=O)c1cnc(-c2ccccc2Cl)s1 | -127.5*
O=C(Oc1ccc(NC2=C(Cl)C(=O)c3ccccc3C2=O)cc1)c1ccc([N+](=O)[O-])cc1 | -109.5*
COc1ccc(CN2C(=O)CS/C2=N/N=C/c2ccccc2)cc1 | -64.0*
Cc1ccc(-c2nc3ccsc3c(=O)[nH]2)cc1 | -137.4*
CCCC(=O)Nc1ccc(NC(=O)c2cccs2)cn1 | -104.7*
CCOC(=O)c1ccc(N/C=C/C(=O)C(C)(C)C)cc1 | -137.5*
CCn1cnc2cc(NCc3nc4ccccc4n3Cc3ccccc3)ccc21 | -138.0*
CCOC(=O)C1CCCN(C(=O)c2cc3cc4ccc(OC)cc4nc3o2)C1 (stereo unspecified) | -100.7*
